Assay results reported in PubChem BioAssay (Tox21).
Records with an inconclusive call do not appear. A call without a number means that no potency is given here. Activity calls are given as the source filed them. The call rests on the fitted dose curve; in most records, active means well fitted cell-killing curve with a large enough effect in the repeat runs; inconclusive means weak or mixed curves, or effect the other way; inactive means flat fitted curve, though single readings scatter.

Test: cAMP Responsive Elements (CRE) small molecule antagonists, cell-based qHTS assay: qHTS cell viability counter screen (AID 2060913); further: nearly all actives have a fitted effect of over 40% in size
Conditions: CRE-bla HEK293T viability, CellTiter-Glo luminescence, 5 h; series mostly up to 92.4 µM
In short: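 CRE-bla HEK293T cells (2,000/well, 18 h) given compound plus NKH477 0.25 uM final for 3 h at 37C; viability counter-screen by CellTiter-Glo luminescence in same wells after 30 min.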

**Q.** Which Potency does the source give for `CC(C)(C)C(=O)C(Oc1ccc(Cl)cc1)n1ccnc1` (stereo not given) here?
**A.** Its Potency is “inactive”.

**Q.** Which Potency does the source give for `CCOC(=O)O[C@]1(C(=O)OCCl)CC[C@H]2[C@@H]3CCC4=CC(=O)C=C[C@]4(C)[C@H]3[C@@H](O)C[C@@]21C` here?
**A.** The Potency was “inactive”.

**Q.** With `O=[N+]([O-])c1cc(C(F)(F)F)ccc1Cl` as the molecule, how does the Potency read?
**A.** Its Potency is “inactive”.

**Q.** With `CC(C)(C)c1ccc(OC(=O)c2ccccc2O)cc1` as the molecule, how does the Potency read?
**A.** The Potency was “inactive”.

**Q.** Which Potency does the source give for `COc1ccc2[nH]c(S(=O)Cc3ncc(C)c(OC)c3C)nc2n1` (stereo not given) here?
**A.** The Potency was “inactive”.

Test: cAMP Responsive Elements (CRE) small molecule agonists, cell-based qHTS assay: qHTS cell viability counter screen (AID 2060914); further: nearly all actives have a fitted effect of over 50% in size
Conditions: CRE-bla HEK293T viability, CellTiter-Glo luminescence, 5 h; series mostly up to 92.4 µM
In short: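 Luminescence read-out (CellTiter-Glo, 30 min RT) of ATP-based viability in CRE-bla HEK 293T cells, run in the same wells as the β-lactamase reporter assay after 3 h compound treatment at 37 °C.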

**Q.** For `CCOc1ccccc1OCC`, which Potency is on record?
**A.** Its Potency is “inactive”.

**Q.** With `CC(C)(C)C(=O)C(Oc1ccc(Cl)cc1)n1ccnc1` (stereo not given) as the molecule, how does the Potency read?
**A.** Its Potency is “inactive”.

**Q.** For `Cc1nn(C)c(Oc2ccccc2)c1/C=N/OCc1ccc(C(=O)OC(C)(C)C)cc1`, which Potency is on record?
**A.** The Potency was “inactive”.

**Q.** For `C=CC(=O)OCC(O)COc1ccccc1` (stereo not given), which Potency is on record?
**A.** The Potency was “inactive”.

**Q.** Which Potency does the source give for `COC(=O)CC(=O)OC` here?
**A.** The Potency was “inactive”.

**Q.** With `CCCC(=O)O` as the molecule, how does the Potency read?
**A.** Its Potency is “inactive”.

**Q.** Which Potency does the source give for `CCC1=C[C@@H]2CN(C1)Cc1c([nH]c3ccccc13)[C@@](C(=O)OC)(c1cc3c(cc1OC)N(C)[C@H]1[C@@](O)(C(=O)OC)[C@H](OC(C)=O)[C@]4(CC)C=CCN5CC[C@]31[C@@H]54)C2` here?
**A.** Its Potency is “inactive”.

**Q.** With `C[C@]12CCC(=O)C=C1[C@@H]1C[C@@H]1[C@H]1[C@@H]3[C@@H]4C[C@@H]4[C@@]4(CCC(=O)O4)[C@@]3(C)CC[C@@H]12` as the molecule, how does the Potency read?
**A.** The Potency was “inactive”.

**Q.** For `CCOC(=O)O[C@]1(C(=O)OCCl)CC[C@H]2[C@@H]3CCC4=CC(=O)C=C[C@]4(C)[C@H]3[C@@H](O)C[C@@]21C`, which Potency is on record?
**A.** The Potency was “inactive”.

**Q.** With `O=C(c1ccc(Cl)cc1)c1ccc(Cl)cc1` as the molecule, how does the Potency read?
**A.** The Potency was “inactive”.

**Q.** Which Potency does the source give for `COc1cc2c(cc1OC)C(C(C(=O)N(CCc1ccc(OC)c(OC)c1OC)CCc1ccc(OC)c(OC)c1OC)c1ccccc1)=NCC2` (stereo not given) here?
**A.** Its Potency is “inactive”.

**Q.** With `CC1CCCC1` as the molecule, how does the Potency read?
**A.** Its Potency is “inactive”.

**Q.** For `CCCCOc1cc(C(=O)OCCN(CC)CC)ccc1N`, which Potency is on record?
**A.** The Potency was “inactive”.

**Q.** With `CCCCOC(=O)c1ccccc1C(=O)OCC(CC)CCCC` (stereo not given) as the molecule, how does the Potency read?
**A.** The Potency was “inactive”.

**Q.** With `Cc1ccccc1N=C(N)N=C(N)N` as the molecule, how does the Potency read?
**A.** The Potency was “inactive”.

**Q.** With `CCCCCc1ccc(Cl)cc1` as the molecule, how does the Potency read?
**A.** The Potency was “inactive”.

**Q.** For `CCCCCCC/C=C/C=O`, which Potency is on record?
**A.** The Potency was “inactive”.

**Q.** For `CC(=O)OCC(=O)NCCCOc1cccc(CN2CCCCC2)c1`, which Potency is on record?
**A.** Its Potency is “inactive”.

**Q.** With `C=C1CC[C@H](O)C/C1=C\C=C1/CCC[C@]2(C)[C@@H]([C@H](C)CCCC(C)C)CC[C@@H]12` as the molecule, how does the Potency read?
**A.** Its Potency is “inactive”.

**Q.** Which Potency does the source give for `C=CC(C)(O)CCCC(C)CCCC(C)CCCC(C)C` (stereo not given) here?
**A.** Its Potency is “inactive”.

**Q.** For `O=[N+]([O-])c1cc(C(F)(F)F)ccc1Cl`, which Potency is on record?
**A.** The Potency was “inactive”.

**Q.** Which Potency does the source give for `NNC(=O)OCc1ccccc1` here?
**A.** The Potency was “inactive”.

**Q.** Which Potency does the source give for `Nc1nc(F)nc2c1ncn2[C@@H]1O[C@H](CO)[C@@H](O)[C@@H]1O` here?
**A.** Its Potency is “inactive”.

**Q.** For `C=COCC1CCC(COC=C)CC1` (stereo not given), which Potency is on record?
**A.** The Potency was “inactive”.

**Q.** For `CC(C)(O)c1ccccc1`, which Potency is on record?
**A.** Its Potency is “inactive”.

**Q.** With `CCCC(=O)C(C)=O` as the molecule, how does the Potency read?
**A.** The Potency was “inactive”.

**Q.** For `CC1(C)S[C@@H]2[C@H](NC(=O)Cc3ccccc3)C(=O)N2[C@H]1C(=O)O` (tested in a mixture with another compound), which Potency is on record?
**A.** Its Potency is “inactive”.

**Q.** With `Cc1c(OCC(F)(F)F)ccnc1CS(=O)c1nc2ccccc2[nH]1` (stereo not given) as the molecule, how does the Potency read?
**A.** The Potency was “inactive”.

**Q.** With `NS(=O)(=O)Cc1noc2ccccc12` as the molecule, how does the Potency read?
**A.** The Potency was “inactive”.

**Q.** Which Potency does the source give for `CC(C)(C)c1ccc(OC(=O)c2ccccc2O)cc1` here?
**A.** Its Potency is “inactive”.

**Q.** With `CN1CCN(c2c(F)cc3c(=O)c(C(=O)O)cn4c3c2SCC4)CC1` as the molecule, how does the Potency read?
**A.** Its Potency is “inactive”.

**Q.** Which Potency does the source give for `O=C1Nc2ccc(Cl)cc2[C@@](C#CC2CC2)(C(F)(F)F)O1` here?
**A.** The Potency was “inactive”.

**Q.** Which Potency does the source give for `COCCO` here?
**A.** The Potency was “inactive”.

**Q.** Which Potency does the source give for `O=c1[nH]cnc2c1ncn2[C@@H]1O[C@H](CO)[C@@H](O)[C@H]1O` here?
**A.** Its Potency is “inactive”.

**Q.** Which Potency does the source give for `O=C(O)C1(C(=O)O)CCC1.[NH2-].[NH2-].[Pt+2]` here?
**A.** The Potency was “inactive”.

**Q.** Which Potency does the source give for `CCCOCCOCCOCCO` here?
**A.** Its Potency is “inactive”.

**Q.** For `COc1ccc2[nH]c(S(=O)Cc3ncc(C)c(OC)c3C)nc2n1` (stereo not given), which Potency is on record?
**A.** Its Potency is “inactive”.

**Q.** Which Potency does the source give for `CCc1cc(Cc2cc(CC)c(N)c(CC)c2)cc(CC)c1N` here?
**A.** The Potency was “inactive”.

**Q.** With `CCCC[C@H]1CN(CC2CCOCC2)C(=O)OC12CCN(C1(C)CCN(C(=O)c3c(C)ncnc3C)CC1)CC2` as the molecule, how does the Potency read?
**A.** The Potency was “inactive”.

**Q.** With `Cc1c2ccccc2c(C)c2c1ccc1ccccc12` as the molecule, how does the Potency read?
**A.** The Potency was “inactive”.
